# In the library only some 11% were active in any assay of this set; here they are far more common.
# SW480 rereplic = A quantitative high throughput screen for small molecules that induce DNA re-replication in SW480 colon adenocarcinoma cells | AID 624297, 2012 | Potency, µM (titrated, usually from 46.1 µM), usual class: activators | 340,000 tested, 1.8% active | SW480 DNA re-replication, Hoechst DNA content imaging, 48 h; note: nearly all actives have a fitted effect of over 55% in size
#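 Quantitative HTS format with DMSO vehicle controls; 48 hr drug incubation at 37 C, then 40 min Hoechst staining and scanning imager measurement at 405 nm excitation.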
# Gal4-VP16 FLuc = VP16 counterscreen qHTS for inhibitors of ROR gamma transcriptional activity; Potency, µM (series often up to 53.6 µM), usual class: inhibitors; Drosophila S2 Gal4-VP16 UAS-luciferase, luminescence, 20 h; AID 2546, 2010; 310,000 tested, 3.5% active;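 note: Gal4-VP16 expression switched on by copper sulfate through the metallothionein promoter; nearly all actives have a fitted effect of over 50% in size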
# MCF10A rerep = A quantitative high throughput screen for small molecules that induce DNA re-replication in MCF 10a normal breast cells. MCF 10A DNA re-replication, Hoechst nuclear intensity, 48 h. Potency, µM (highest dose often 46.1 µM), usual class: activators. 350,000 tested, 2.9% active. AID 624296, 2012; note: nearly all actives have a fitted effect of over 50% in size
# RORg inh = qHTS for inhibitors of ROR gamma transcriptional activity; Potency, µM (series often up to 53.6 µM), hits mostly inhibitors; Drosophila S2 Gal4-RORgamma UAS-luciferase reporter, 20 h; 310,000 tested, 5.4% active; note: nearly all actives have a fitted effect of over 60% in size
# Target sequence (P51450 whole entry, looked up, the tested form may be a part): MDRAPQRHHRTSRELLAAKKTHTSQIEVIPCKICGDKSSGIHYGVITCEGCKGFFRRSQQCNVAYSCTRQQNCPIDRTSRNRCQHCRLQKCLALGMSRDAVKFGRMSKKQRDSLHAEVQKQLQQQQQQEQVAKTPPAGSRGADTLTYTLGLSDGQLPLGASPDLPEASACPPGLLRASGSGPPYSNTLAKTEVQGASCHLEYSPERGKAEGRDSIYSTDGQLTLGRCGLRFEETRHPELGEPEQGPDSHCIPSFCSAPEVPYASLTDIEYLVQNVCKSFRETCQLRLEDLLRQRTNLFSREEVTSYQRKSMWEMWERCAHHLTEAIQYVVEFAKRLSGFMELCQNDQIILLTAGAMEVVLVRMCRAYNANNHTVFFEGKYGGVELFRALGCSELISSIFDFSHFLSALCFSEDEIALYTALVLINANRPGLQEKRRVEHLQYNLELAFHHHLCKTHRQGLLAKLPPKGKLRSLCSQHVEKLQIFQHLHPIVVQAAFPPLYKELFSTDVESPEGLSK
#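 Stable Schneider cell line, Gal4 DNA-binding domain fused to ROR gamma, UAS-luciferase. Cmpd 1 hr RT → CuSO4 700 uM final → 20 hr RT → luciferase reagent 10 min → luminescence.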
# IL-1B inflam inh = qHTS for Inhibitors of Inflammasome Signaling: IL-1-beta AlphaLISA Primary Screen; THP-1 LPS/ATP IL-1B secretion, AlphaLISA, 16 h; stronger effect = lower value; activity change, % at 57.5 µM; 360,000 tested, 4.7% active; in the data active = activity change below about -50%; inconclusive = mostly about -30% to -49%
#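 THP-1 cells pretreated 1 hr with compounds (up to 57.5 uM final), then stimulated with LPS (250 ng/mL final) plus ATP (1.25 mM final); secreted IL-1B measured by AlphaLISA after 16 hr, decreased signal indicating inhibition.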
# A number is an active result; - = inactive; ? = inconclusive; . = no result shown; [ ] = another dose, or the depositor's remark. Unless noted, calls come from the whole dose curve; as a rule, active = well fitted curve in the direction sought with a large enough effect; inconclusive = small, poorly fitted or top-dose-only effect, or another doubt; inactive = no such curve, though single readings can be large; an effect the other way counts as inactive or inconclusive.
SMILES,SW480 rereplic,Gal4-VP16 FLuc,MCF10A rerep,RORg inh,IL-1B inflam inh
CCc1nc2c(OCC(=O)C(C)(C)C)cccn2c1N(C)C(=O)C(C)C,.,.,.,.,-
COc1cc2c(cc1NC(=S)NC(=O)c1c(OC)cccc1OC)oc1ccccc12,-,?,-,3.5µM,-
O=C(COc1ccccc1)Nc1nccs1,-,?,-,13µM,-
CCC(C)Nc1nc(N)c([N+](=O)[O-])c(Nc2ccccc2OC)n1 (stereo not given),-,-,?,-,-88
CC1N(C(=O)N2CCOCC2)CCN1S(=O)(=O)c1cccc(C(F)(F)F)c1 (stereo not given),-,-,-,-,-
Cc1cccc(Oc2nc(-c3ccccn3)nc3ccccc23)c1,-,2.24µM,-,0.562µM,-99.2
CC(C)Oc1cccc(C(=O)Nc2nnc([C@@H]3C[C@H](O)[C@@H](CO)O3)s2)c1,.,.,.,.,-
CC(C)Oc1cc(F)ccc1-c1cc(C(=O)NCc2cccs2)[nH]n1,.,.,.,.,-
Cc1ccc(-c2n[nH]c(=S)n2/N=C/c2cccs2)cc1,?,3.2µM,-,5µM,-
CCN(CC)S(=O)(=O)c1ccc(C(=O)Nc2nnc(C(C)C)s2)cc1,-,-,-,-,-
COc1ccc([C@H]2C[C@H](n3cc(C4CC4)nn3)[C@@H](O)CN2C(=O)C2CCCCC2)cc1,.,.,.,.,-
CCN(CC)CCN1CNC(=S)N(c2ccccc2OC)C1,-,-,-,-,.
Nc1nc(N)c2cc(CNc3ccc(Cl)c(Cl)c3)ccc2n1,.,.,.,.,-98
CC(C)CCn1c(-c2nonc2N)nc2ccccc21,?,?,16µM,10µM,-
CNC(=S)N/N=C(\C)c1ccc(C)c(C)c1,?,5.01µM,-,1.78µM,-
O=C(N/N=C/c1cn(-c2ccccc2)nc1-c1cccnc1)c1ccccc1,?,-,12µM,5.6µM,?
COc1ccccc1Nc1ncnc2ccccc12,-,?,-,-,-
CCc1ccc(C2NC(=S)NC3=C2C(=O)N(c2ccccc2OC)C(c2ccc(CC)cc2)N3)cc1 (stereo not given),?,-,?,?,-78.7
O=C(CCl)Nc1cn(-c2ccccc2)nc1-c1ccccc1,-,?,?,?,-97
CC(C)NCC(O)COc1cccc2ccccc12 (stereo not given),-,-,-,-,-
O=C(Nc1ccc(Cc2ccncc2)cc1)C1CCC(N2C(=O)C3C4C=CC(C4)C3C2=O)CC1 (stereo not given),-,?,-,-,-78.0
NCCC[C@@H](CC(=O)N[C@@H]1CCCC[C@H]1C(=O)N[C@H](CC(=O)N[C@@H](CCC(=O)O)CC(=O)O)Cc1ccccc1)NC(=O)C[C@H](CO)NC(=O)[C@@H]1CCCC[C@H]1N,.,-,.,-,.
CCOC(=O)C1CCN(C(=O)c2[nH]c(C(F)(F)F)nc2-c2ccccc2)CC1,.,.,.,.,-
O=C(C1=C[C@H](c2ccc(C(F)(F)F)cc2)C[C@H](OCCCCO)O1)N1CCN(Cc2ccccc2)CC1,-,-,-,?,-54
COCCNC(=O)C1(C)CCN(C(=O)c2cc(C(C)(C)C)nn2C)C1 (stereo not given),.,.,.,.,-
SMILES,SW480 rereplic,Gal4-VP16 FLuc,MCF10A rerep,RORg inh,IL-1B inflam inh
CCOc1ccccc1N1CCN(C(=O)NCc2ccc(Cl)cc2)CC1,-,-,?,-,-63
CCCC[C@]12Cc3cc(C#N)ccc3C(O1)c1c(cc(C)n(Cc3ccccc3)c1=O)O2,.,-[10 µM],.,-[10 µM],.
COc1ccc(OCC(=O)NCCNC(=O)c2ccccn2)cc1,-,-,-,-,-
COc1ccc(S(=O)(=O)Nc2ccc(S(=O)(=O)Nc3ccc(F)cc3)cc2)cc1C,-,-,?,-,-
CCCC(=O)OC1(C(=O)CO)CCC2C3CCC4=CC(=O)CCC4(C)C3C(O)CC21C (stereo not given),.,-,.,-,.
CC[C@](C)(CN(C)C)OC(=O)c1ccccc1,-,.,-,.,.
O=[N+]([O-])c1ccc(Oc2cccnc2)c([N+](=O)[O-])c1,?,.,5.8µM,.,-112
CCC(CC)=N/N=C/c1c(O)n(CC)c2cc(C3=NNC(=O)CC3)ccc12,-,?,-,?,-
S=C(NC1CCCC1)NC1CCCC1,-,?,-,2.5µM,-
